Consider 13 compounds from PubChem BioAssay (Tox21).

“And” between values parts separate entries of the source, which are not always exact repeats. Equal entries are not always repeated. Results filed as inconclusive are left out. A structure can be active in one record and inactive in another. The source made the active and inactive calls. Unless noted, calls follow the shape of the dose curve; as a rule, active = well fitted curve in the direction sought with a large enough effect in the repeat runs; inconclusive = weak or mixed curves; inactive = no such curve, though single readings can be large; an effect the other way counts as inactive or inconclusive.

The nature of assay [1]: qHTS assay to identify small molecule antagonists of the sonic hedgehog signaling (Shh) pathway (AID 1259369; calls by dose curve; also: nearly all actives have a fitted effect of over 45% in size). In short, it runs like this: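 Gli1 transcriptional reporter (firefly Luc) in NIH/3T3 background, conditioned-medium activated. 24hr exposure, luminescence endpoint.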
Assay [2] can be described thus: qHTS assay to identify small molecule agonists of the androgen receptor (AR) signaling pathway in the presence of an antagonist - cell viability counter screen (AID 1259379). Also: nearly all actives have a fitted effect of over 25% in size. Also: potency is read from the fitted curve at half-maximal effect.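 As to activity change, negative = cytotoxicity: MDA-kb2 human breast cancer cells carrying an MMTV luciferase reporter; series mostly up to about 92 µM.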 In outline: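 Counter screen for cell viability run in parallel with the AR agonist-mode luciferase assay. MDA-kb2 cells were co-treated with nilutamide (3.0uM final) and compounds, then incubated 16 hr at 37C, and CellTiter-Fluor fluorescence was measured.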
On the technique in general: Quantitative high-throughput screening tests each substance at several concentrations.

Assay [3] is described as follows: qHTS assay to identify small molecule agonists of the estrogen receptor beta (ER-beta) signaling pathway - cell viability counter screen (AID 1259380). Also: nearly all actives have a fitted effect of over 30% in size. Also: potency is read from the fitted curve at half-maximal effect. In short, it runs like this: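 In this qHTS counter screen, HEK293T cells carrying an ER-beta/UAS beta-lactamase reporter, grown in 2% charcoal-stripped FBS, received compound for 16 hr; ATP-based CellTiter-Glo luminescence was then read after 30 min at room temperature.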

Assay [4] is described as follows: qHTS assay to identify small molecule antagonists of the estrogen receptor beta (ER-beta) signaling pathway - cell viability counter screen (AID 1259382).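 Also: HEK293T cells carrying ER-beta-UAS-bla reporter stimulated with estradiol; series mostly up to about 92 µM; nearly all actives have a fitted effect of over 55% in size.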 In outline: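 HEK293T ER-beta-UAS-bla, 2% charcoal-stripped FBS; compounds + 1nM E2 16 hr 37C; CellTiter-Glo luminescence, 30 min RT.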
The target of assay [5] is Estrogen receptor (Homo sapiens) (UniProt P03372). The assay is described as follows: qHTS assay to identify small molecule agonists of the estrogen receptor alpha (ER-alpha) signaling pathway in the presence of an antagonist (AID 1259383; calls by dose curve; also: nearly all actives have a fitted effect of over 15% in size; also: potency is read from the fitted curve at half-maximal effect; as to activation: top concentration of the series differs between compounds). In outline: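 ER-alpha agonism measured under antagonist challenge: 10.0nM ICI-182,780 (final) plus compound, 15 concentrations, 22hr, VM7Luc4E2 ERE-luciferase cells. Read by luminescence.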

In assay [6] the target is Thyrotropin receptor (Homo sapiens) (UniProt P16473). Kind of assay: qHTS assay to identify small molecule antagonists of the thyroid stimulating hormone receptor (TSHR) signaling pathway (AID 1259385; calls by dose curve; also: nearly all actives have a fitted effect of over 20% in size). In outline:
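TSHR-HEK293 cells were plated and held 18 h at 37C/5% CO2, then given compound plus Ro20-1724 and stimulated with TSH at 1.5 ng/mL final. After 30 min at room temperature, cAMP was detected with cAMP-d2/anti-cAMP-cryptate (1 h) by fluorescence.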

Assay [7] can be described thus: qHTS assay to identify small molecule agonists of the estrogen receptor alpha (ER-alpha) signaling pathway in the presence of an antagonist - cell viability counter screen (AID 1259386).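 Also: cells exposed to compounds for 22 h at 37 °C before the viability read; nearly all actives have a fitted effect of over 30% in size.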 Also: potency is read from the fitted curve at half-maximal effect. As to activity change, negative = cytotoxicity: series mostly up to about 92 µM. In short, it runs like this: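 Steps: 5-day stripped-FBS culture; seed and incubate 24hr; add ICI-182,780 (10.0nM final); pin 15-point compound titration; incubate 22hr at 37C; add CellTiter-Fluor at 21hr; read fluorescence.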

Assay [8] deals with Progesterone receptor (Homo sapiens) (UniProt P06401). The assay is described as follows: qHTS assay to identify small molecule agonists of the progesterone receptor (PR) signaling pathway (AID 1346784; calls by dose curve; also: nearly all actives have a fitted effect of over 30% in size; also: potency is read from the fitted curve at half-maximal effect). In short, it runs like this: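 Agonist mode, quantitative HTS format in a HEK 293T line expressing a UAS-controlled beta-lactamase reporter; 16 hr compound exposure at 37C in 2% charcoal-stripped FBS, then LiveBLAzer B/G FRET fluorescence.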

Assay [9] shares this target. Kind of assay: qHTS assay to identify small molecule antagonists of the progesterone receptor (PR) signaling pathway (AID 1346795; active = well fitted inhibition curve with a large enough effect in the signal ratio in the repeat runs, not every such curve was filed as active; the % refers to the signal ratio; also: potency is read from the fitted curve at half-maximal effect). In outline: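 HEK293T PR-UAS-bla reporter cells in charcoal-stripped serum (2%) received compound after a 6 hr settling period, followed by R5020 agonist at 1 nM final; 16 hr incubation preceded the FRET substrate step and fluorescence measurement.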

Assay [10] can be described thus: qHTS assay to identify small molecule antagonists of the progesterone receptor (PR) signaling pathway - cell viability counter screen (AID 1346798). Also: series mostly up to about 92 µM; nearly all actives have a fitted effect of over 50% in size. In short, it runs like this: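 Same-well multiplex: after 16 hr at 37C with compound and R5020 stimulation, HEK293T cells carrying a UAS-bla reporter received LiveBLAzer substrate (2 hr RT), then CellTiter-Glo (30 min RT) for luminescent viability.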

Assay [11] can be described thus: qHTS assay to identify small molecule agonists of the progesterone receptor (PR) signaling pathway - cell viability counter screen (AID 1346799; calls by dose curve; also: nearly all actives have a fitted effect of over 45% in size). In outline: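 Counter screen for cytotoxicity: compound-treated PR-UAS-bla HEK293T cells (16 hr, 37C, 5% CO2) were assayed with CellTiter-Glo, luminescence measured after 30 min at room temperature.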
A short description of assay [12]: qHTS assay to identify small molecule antagonists of the TGF-beta/Smad signaling pathway - cell viability counter screen (AID 1346824). Also: nearly all actives have a fitted effect of over 50% in size. In short, it runs like this: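 SBE-bla HEK 293T cells were plated overnight at 37 C, then given compounds in DMSO plus TGF-beta1 (added as 0.25 ng/mL solution) for 5 hr. After the bla read, CellTiter-Glo was added to the same wells and luminescence read after 30 min at room temperature.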

Assay [13] is described as follows: qHTS assay to identify small molecule agonists of the TGF-beta/Smad signaling pathway - cell viability counter screen (AID 1346829). Also: top concentration of the series differs between compounds; nearly all actives have a fitted effect of over 45% in size. In outline:
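CellTiter-Glo luminescence readout; SBE-bla HEK 293T cells, overnight plating, compound 5 hr at 37 C/5% CO2, then bla substrate 2 hr RT, then CellTiter-Glo 30 min RT.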

Assay [14] can be described thus: qHTS assay to identify small molecule agonists of the TGF-beta/Smad signaling pathway (AID 1346859; active = well fitted activation curve with a large enough effect in the signal ratio in the repeat runs, not every such curve was filed as active; the % refers to the signal ratio; also: series mostly up to about 77 µM). In short, it runs like this:
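Smad-responsive beta-lactamase reporter cells (HEK 293T) received compounds from DMSO stocks after overnight attachment, were incubated 5 hr, then treated 2 hr with FRET substrate before dual-emission fluorescence measurement (405 nm excitation).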

A short description of assay [15]: qHTS assay to identify small molecule agonists or antagonists of the thyroid stimulating hormone receptor (TSHR) signaling pathway - wild type cell line counter screen (AID 1259384; calls by dose curve). In short, it runs like this: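 Wild-type HEK293 cells were plated 18 h at 37 C/5% CO2, pin-dosed with compound plus Ro20-1724 medium, held 30 min at room temperature, then given cAMP-d2 and anti-cAMP-cryptate; fluorescence was read after 1 h. Fifteen concentrations, triplicate.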

The target of assay [16] is Thyrotropin-releasing hormone receptor (Homo sapiens) (UniProt P34981). Kind of assay: qHTS assay to identify small molecule antagonists of the thyrotropin-releasing hormone receptor (TRHR) signaling pathway (AID 1346877; active = well fitted inhibition curve with a large enough effect in the repeat runs, not every such curve was filed as active; also: series mostly up to about 51 µM). In short, it runs like this:
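Human TRHR in HEK293 cells; inhibition of the intracellular calcium rise triggered by 1 nM TRH was followed by fluorescence over 3 min. Compounds were run at 15 concentrations, three replicates each.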

For assay [17] the target is unchanged. Kind of assay: qHTS assay to identify small molecule agonists of the thyrotropin-releasing hormone receptor (TRHR) signaling pathway (AID 1346891; calls by dose curve;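 also: HEK293 cells expressing TRHR with calcium dye readout; series mostly up to about 58 µM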). In short, it runs like this: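 Agonist-mode calcium mobilisation screen: TRHR-transfected HEK293 cells cultured overnight (18 h), dye-loaded for 2 h at 37 °C, exposed to compounds, and monitored by fluorescence for 3 min.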
% is scaled to controls: 0 for no effect and ±100 for the full control effect.

Chain of Thyrotropin receptor (Homo sapiens) (P16473 whole entry, looked up): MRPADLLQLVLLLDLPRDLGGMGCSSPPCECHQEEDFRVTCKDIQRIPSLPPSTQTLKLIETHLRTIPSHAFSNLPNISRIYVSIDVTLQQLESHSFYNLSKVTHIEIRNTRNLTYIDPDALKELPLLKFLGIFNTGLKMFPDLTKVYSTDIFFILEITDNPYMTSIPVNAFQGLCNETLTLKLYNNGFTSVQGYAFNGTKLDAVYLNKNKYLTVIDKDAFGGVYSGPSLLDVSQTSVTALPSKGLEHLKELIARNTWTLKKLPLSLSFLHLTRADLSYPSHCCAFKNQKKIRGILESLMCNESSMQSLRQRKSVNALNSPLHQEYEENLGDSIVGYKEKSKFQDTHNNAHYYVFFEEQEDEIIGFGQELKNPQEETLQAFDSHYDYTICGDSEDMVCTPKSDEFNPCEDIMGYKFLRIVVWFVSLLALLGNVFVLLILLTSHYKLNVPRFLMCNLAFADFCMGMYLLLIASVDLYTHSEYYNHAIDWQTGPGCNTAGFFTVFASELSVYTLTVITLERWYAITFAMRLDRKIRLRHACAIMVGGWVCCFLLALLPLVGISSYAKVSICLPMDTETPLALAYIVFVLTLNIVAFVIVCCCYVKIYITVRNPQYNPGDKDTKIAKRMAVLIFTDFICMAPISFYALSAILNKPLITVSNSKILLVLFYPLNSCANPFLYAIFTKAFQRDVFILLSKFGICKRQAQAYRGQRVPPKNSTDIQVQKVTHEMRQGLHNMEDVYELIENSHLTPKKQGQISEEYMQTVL
Chain of Thyrotropin-releasing hormone receptor (Homo sapiens) (P34981 whole entry, looked up): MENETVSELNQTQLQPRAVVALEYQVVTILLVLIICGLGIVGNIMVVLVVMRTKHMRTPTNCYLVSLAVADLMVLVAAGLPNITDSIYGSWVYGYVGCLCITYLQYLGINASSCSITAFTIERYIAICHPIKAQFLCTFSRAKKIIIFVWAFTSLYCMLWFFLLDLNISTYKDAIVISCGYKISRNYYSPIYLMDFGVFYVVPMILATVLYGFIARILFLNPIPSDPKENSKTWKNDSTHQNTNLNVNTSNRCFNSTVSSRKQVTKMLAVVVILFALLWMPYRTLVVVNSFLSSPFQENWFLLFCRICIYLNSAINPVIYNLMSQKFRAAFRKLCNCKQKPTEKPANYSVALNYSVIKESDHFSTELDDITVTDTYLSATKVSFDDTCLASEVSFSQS
Chain of Progesterone receptor (Homo sapiens) (P06401 whole entry, looked up): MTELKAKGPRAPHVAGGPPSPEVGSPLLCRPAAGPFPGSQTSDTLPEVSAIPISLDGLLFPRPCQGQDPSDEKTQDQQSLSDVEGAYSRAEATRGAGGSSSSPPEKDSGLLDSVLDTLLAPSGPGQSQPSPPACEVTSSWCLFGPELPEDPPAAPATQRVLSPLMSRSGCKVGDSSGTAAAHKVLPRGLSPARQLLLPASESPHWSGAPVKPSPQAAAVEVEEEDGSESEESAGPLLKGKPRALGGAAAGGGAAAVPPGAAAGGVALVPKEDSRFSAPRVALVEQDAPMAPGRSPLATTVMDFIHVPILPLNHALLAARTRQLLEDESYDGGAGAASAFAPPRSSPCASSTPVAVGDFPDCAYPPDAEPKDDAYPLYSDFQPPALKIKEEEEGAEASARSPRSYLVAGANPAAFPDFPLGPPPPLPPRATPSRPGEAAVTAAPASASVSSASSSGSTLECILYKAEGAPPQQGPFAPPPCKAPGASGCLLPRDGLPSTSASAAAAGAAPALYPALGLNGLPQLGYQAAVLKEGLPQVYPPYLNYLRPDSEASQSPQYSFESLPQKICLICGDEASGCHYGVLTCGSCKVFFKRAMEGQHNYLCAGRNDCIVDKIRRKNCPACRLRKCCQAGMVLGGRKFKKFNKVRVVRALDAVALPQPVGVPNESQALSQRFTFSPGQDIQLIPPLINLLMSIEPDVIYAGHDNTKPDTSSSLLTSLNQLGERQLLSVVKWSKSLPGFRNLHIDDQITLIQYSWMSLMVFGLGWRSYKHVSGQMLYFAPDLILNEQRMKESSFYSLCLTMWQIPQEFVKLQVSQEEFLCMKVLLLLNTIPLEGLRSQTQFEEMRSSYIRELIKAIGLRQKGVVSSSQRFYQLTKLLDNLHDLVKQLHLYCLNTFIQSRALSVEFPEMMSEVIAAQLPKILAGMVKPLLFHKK
Chain of Estrogen receptor (Homo sapiens) (P03372 whole entry, looked up): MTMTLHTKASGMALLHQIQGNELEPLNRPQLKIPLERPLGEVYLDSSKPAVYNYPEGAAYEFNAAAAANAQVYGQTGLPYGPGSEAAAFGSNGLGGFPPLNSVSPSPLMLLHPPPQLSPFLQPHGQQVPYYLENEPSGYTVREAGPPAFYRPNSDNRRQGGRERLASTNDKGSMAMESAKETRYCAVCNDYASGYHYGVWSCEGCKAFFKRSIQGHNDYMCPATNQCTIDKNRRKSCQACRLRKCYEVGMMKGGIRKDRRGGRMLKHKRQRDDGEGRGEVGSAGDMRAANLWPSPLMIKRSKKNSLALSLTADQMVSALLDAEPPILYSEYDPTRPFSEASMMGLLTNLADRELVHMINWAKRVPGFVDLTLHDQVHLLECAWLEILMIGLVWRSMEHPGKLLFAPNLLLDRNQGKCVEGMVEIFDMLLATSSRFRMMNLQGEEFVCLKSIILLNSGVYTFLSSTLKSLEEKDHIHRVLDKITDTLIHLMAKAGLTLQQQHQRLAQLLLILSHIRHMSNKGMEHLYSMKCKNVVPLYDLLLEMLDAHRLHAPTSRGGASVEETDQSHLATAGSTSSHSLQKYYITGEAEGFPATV

Regarding `Nc1cccc(N)n1`, the Potency result in [1], in assay [2], in assay [3], in assay [4], in assay [5] and in [6] was “inactive” each time. In addition, the Potency result in assay [7], in [8], in assay [9], in assay [10], in assay [11] and in [12] was “inactive” in each case. For the same compound, the Potency entry in [13] and in assay [14] was “inactive” each time.
On to `O=c1n(CCCN2CCN(c3cccc(Cl)c3)CC2)nc2ccccn12`, for which the Potency result in assay [1], in assay [2], in [4], in assay [6], in assay [7] and in assay [8] was “inactive” throughout. The Potency result in [9], in [10], in [11], in assay [12], in [13] and in assay [14] was “inactive” throughout. Moreover, the Potency in assay [3] is 24.3 µM (active).
As for `CCCOC(=O)NCCCN(C)C`, the Potency result in assay [1], in assay [2], in [3], in assay [4], in [15] and in [6] was “inactive” throughout. Moreover, the Potency result in [7], in assay [10], in assay [11], in assay [12], in [13] and in assay [14] was “inactive” throughout.
For `CCn1cc(C(=O)O)c(=O)c2cc3c(cc21)OCO3`, the Potency entry in assay [1], in assay [2], in assay [3], in assay [4], in assay [6] and in [7] was “inactive” each time. Moreover, the Potency result in [9], in assay [10], in [12], in assay [13], in assay [14] and in [16] was “inactive” each time. Moreover, in assay [8], the Potency was 1.24 µM (active). Further, the activation in assay [8] is -1.39% [at 19 µM] (inactive). Besides, the activity change, negative = cytotoxicity in [11] is -0.681% [at 19 µM] (inactive). For the same compound, the result in assay [17] was inactive.
Consider `OC[C@H]1O[C@@H](Oc2ccc(O)cc2)[C@H](O)[C@@H](O)[C@@H]1O`, for which the Potency result in assay [1], in [2], in [3], in [4], in assay [5] and in [6] was “inactive” in each case. The Potency result in assay [7], in [8], in assay [9], in assay [10], in assay [11] and in [12] was “inactive” throughout. For the same compound, the Potency entry in assay [13], in assay [14] and in assay [16] was “inactive” throughout. For the same compound, in assay [17], the call was inactive.
Turning to `CC1(C)[C@@H](O[C@H]2O[C@H](C(=O)O)[C@@H](O)[C@H](O)[C@H]2O[C@@H]2O[C@H](C(=O)O)[C@@H](O)[C@H](O)[C@H]2O)CC[C@]2(C)[C@H]3C(=O)C=C4[C@@H]5C[C@@](C)(C(=O)O)CC[C@]5(C)CC[C@@]4(C)[C@]3(C)CC[C@@H]12`, the Potency entry in [1], in assay [2], in assay [3], in [4], in [6] and in assay [7] was “inactive” each time. Also, the Potency entry in [8], in assay [9], in [10], in assay [11], in [12] and in assay [13] was “inactive” each time. The Potency entry in assay [14] was “inactive”.
For `O=c1c(O)c(-c2ccc(O)c(O)c2)oc2cc(O)cc(O)c12`, the Potency entry in [1], in [3], in assay [4], in assay [6], in [7] and in assay [8] was “inactive” in each case. The Potency result in assay [10], in assay [11], in [12], in [14] and in assay [16] was “inactive” in each case. Besides, the Potency in [2] was 48.6 µM (active) and inactive; in assay [5] it was 24.4 µM (active) and inactive; in assay [9] it was 15.4 µM (active) and 16.8 µM (active). The compound was classed as inactive in [17].
For `OC1CCCCC1`, the Potency result in assay [1], in assay [2], in assay [3], in assay [4], in [5] and in [6] was “inactive” throughout. The Potency result in [7], in assay [8], in assay [9], in assay [10], in assay [11] and in assay [12] was “inactive” each time. Besides, the Potency entry in assay [13] and in [14] was “inactive” each time.
Regarding `c1cnc2c(c1)ccc1cccnc12`, the Potency entry in [1], in assay [15], in assay [6], in assay [8], in assay [12] and in [13] was “inactive” throughout. The Potency entry in [14] was “inactive”. Also, the Potency is 15.5 µM (active) and 30.6 µM (active) and 21.7 µM (active) in [2]; 2.43 µM (active) in assay [3]; 5.5 µM (active) in [7]; 309 nM (active) and 306 nM (active) in assay [9].
`C=C1C[C@]23C[C@@]1(O)CC[C@H]2[C@@]12C=C[C@H](O)[C@@](C)(C(=O)O1)[C@H]2[C@@H]3C(=O)O`: the Potency result in [1], in assay [2], in assay [3], in [4], in [15] and in assay [6] was “inactive” each time. For the same compound, the Potency result in assay [7], in assay [8], in [9], in assay [10], in [11] and in [12] was “inactive” in each case. For the same compound, the Potency result in assay [13] and in [14] was “inactive” in each case.
Consider `N[C@@H](Cc1cc(I)c(Oc2ccc(O)c(I)c2)c(I)c1)C(=O)O`, for which the Potency entry in assay [1], in [2], in assay [3], in [4], in assay [5] and in [6] was “inactive” in each case. The Potency entry in assay [7], in assay [8], in assay [10], in assay [11], in [12] and in [13] was “inactive” throughout. The Potency entry in assay [14] is “inactive”.
As for `Cc1cc(C)c(O)c(C)c1`, the Potency result in [1], in [2], in assay [3], in assay [4], in assay [5] and in [6] was “inactive” throughout. Further, the Potency result in [7], in assay [8], in [9], in assay [10], in [11] and in [12] was “inactive” throughout. The Potency result in assay [13], in assay [14] and in assay [16] was “inactive” in each case. The call in assay [17] was inactive.
For the compound `Cc1ccc(Cl)cc1`, the Potency result in assay [1], in assay [2], in assay [3], in assay [4], in assay [5] and in assay [15] was “inactive” throughout. The Potency result in assay [6], in assay [7], in [8], in assay [9], in assay [10] and in assay [11] was “inactive” throughout. Also, the Potency entry in assay [12], in [13], in assay [14] and in assay [16] was “inactive” in each case. The outcome in [17] was inactive.
